Assay results as given in PubChem BioAssay AID504332 (National Center for Advancing Translational Sciences (NCATS), 2011).
The whole screen tested about 350,000 compounds, of which about 31,000 (8.9%) were called active. Inconclusive results (about 15%) are left out. Calls follow the shape of the dose curve; as a rule, active = well fitted inhibition curve with a large enough effect; inconclusive = small, poorly fitted or top-dose-only effect; inactive = no such curve, though single readings can be large or run the other way. The entries come from a sample that favours actives as a whole.

Biological target: Histone-lysine N-methyltransferase EHMT2 (Homo sapiens) (UniProt Q96KQ7)
Sequence (Q96KQ7 913-1193 limits assumed): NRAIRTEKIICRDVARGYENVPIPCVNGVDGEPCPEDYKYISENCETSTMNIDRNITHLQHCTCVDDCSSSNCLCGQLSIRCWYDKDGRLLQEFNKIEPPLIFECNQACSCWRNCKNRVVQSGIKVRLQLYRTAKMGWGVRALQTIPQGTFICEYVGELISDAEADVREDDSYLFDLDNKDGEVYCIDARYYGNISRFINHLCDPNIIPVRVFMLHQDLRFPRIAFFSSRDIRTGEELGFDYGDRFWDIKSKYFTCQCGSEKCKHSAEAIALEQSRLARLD
Experiment: qHTS Assay for Inhibitors of Histone Lysine Methyltransferase G9a; also: nearly all actives have a fitted effect of over 75% in size
Conditions: G9a H3K9 monomethylation, AlphaScreen, 2 h; series mostly up to 59 µM; activity, negative = inhibition: at the top concentration
Description: Methylated lysines, on the N-terminal tails of histone proteins serve as epigenetic markers to recruit factors that can then modify local chromatin structure to lead to functional consequences. G9a and other members of the SUV39 family of the SET domain-containing superfamily of histone lysine methyltransferases (HMT) have been identified to specifically methylate Lys9 of histone H3 (H3K9). G9a catalyzes the mono- and di-methylation of H3K9 in mammalian euchromatic regions, where the resulting H3K9me2 is indicative of transcriptional repression. […] The inhibition of G9a will result in transcriptional activation and work synergistically with DNA methyltransferase and histone deacetylase inhibitors, to kill cancer cells. This qHTS assay for identification of G9a inhibitors is a chemiluminescence based AlphaScreen (PerkinElmer). Methylation of biotinylated-histone peptide is measured through specific antibody-based detection, in conjunction with streptavidin-coated donor and anti-IgG antibody-coated acceptor beads. The method is particularly well suited for detection of inhibitors acting by the desired histone peptide competitive mechanism and is applicable to testing other HMTs. Although AlphaScreen has significant advantages with its utility in a variety of epigenetic target assays, the primary screening data provided in this deposition should be used with caution due to the prevalence of screening artifacts. An AlphaScreen counterscreen is highly recommended to be run against any putative actives to eliminate non specific artifacts. Alternatively, one can use other AlphaScreen assays in PubChem to filter out promiscuous hits. Quinn et al. A chemiluminescence-based method for identification of histone lysine methyltransferase inhibitors. Mol Biosyst 6(5): 782-8. 2010. PMID: 20567762 [2] Baell,Holloway. New substructure filters for removal of pan assay interference compounds (PAINS) from screening libraries and for their exclusion in bioassays. J Med Chem. 53(7):2719-40. 2010. PMID: 20131845 NIH Molecular Libraries Probe Production Network [MLPCN] NIH Chemical Genomics Center [NCGC] Structural Genomics Consortium (SGC) NIH Grant: 5U54 MH084681-02
To each well of a 1,536w plate, 2ul of HMT enzyme (final 20nM) were added, using a nanoliter dispenser. The G9a- and GLP-inhibitor BIX-01294 (CID: 25150857) are used as an intraplate control, with a 16-point titration in duplicate. A Kalypsys pin-tool transferred 23nl of library compound solution in DMSO to each well. Following a 15 min incubation of enzyme with compounds at room temperature, 1ul mixture of b-H3K9 peptide substrate (final 500nM) and SAM cofactor (final 20uM) were added. Reactions were allowed to proceed at room temperature for 2 hours. Methylated b-H3K9 peptide product was detected with 0.5 ug/mL rabbit polyclonal anti-monomethyl histone H3K9 antibody (Abcam Inc., Cambridge, MA) and 20 ug/mL each streptavidin-coated donor and anti-rabbit IgG acceptor AlphaScreen beads. Antibody and beads were added in a 1ul dispense, for a final volume of 4ul, and plates were incubated, protected from the light, for 10 min at room temperature. Microplates were then read on an EnVision multilabel plate reader using the 1,536 plate HTS AlphaScreen aperture (excitation time 80 ms, measurement time 240 ms).
% is scaled to controls: 0 for no effect and ±100 for the full control effect; potency is read from the fitted curve at half-maximal effect.

Row | Structure (SMILES) | Potency | activity, negative = inhibition
1 | Cc1cc(C)cc(NC(=O)C(OC(=O)c2ccc(O)cc2)c2ccccc2)c1 (stereo not drawn) | – | -7.57% [at 12.7 µM] (inactive)
2 | COc1cc(C2NC(=O)NC(c3ccccc3)=C2C(C)=O)c(Br)cc1OCC(N)=O (stereo not drawn) | – | 13.9% (inactive)
3 | CCOc1ccc(NC(=O)c2ccc(NC(=O)COC(=O)c3ccc(NC(=O)CC#N)cc3)cc2)cc1 | – | 12.7% [at 2.33 µM] (inactive)
4 | O=C(O)CSc1ccc(S(=O)(=O)N2CCCC2)cn1 | – | -37.2% [at 2.33 µM] (inactive)
5 | CCC(C(=O)Nc1ccc(C(C)C)cc1)c1ccccc1 (stereo not drawn) | – | -0.762% [at 102 µM] (inactive)
6 | COc1ccc(C2CC(c3ccc(C)cc3)Nc3nc(N)nn32)cc1 (stereo not drawn) | – | 0.965% [at 102 µM] (inactive)
7 | O=C(c1ccc(OC2CCN(C/C=C/c3ccc(F)cc3)CC2)cc1)N1CCCCC1 | – | 4.87% [at 102 µM] (inactive)
8 | CCOc1cc(C(=O)OCC(=O)Nc2cccc(C)c2)ccc1OCC(=O)N1CCOCC1 | – | 24% (inactive)
9 | CCN(C(=O)Cc1c(C(=O)O)n(CC)c2ccccc12)c1ccccc1C | – | 26.7% [at 0.501 µM] (inactive)
10 | COc1ccccc1/C=N/N1CCN(Cc2ccccc2Cl)CC1 | – | 7.68% [at 0.501 µM] (inactive)
11 | CC1CCc2c(sc3nc4n(c(=O)c23)CCS4)C1 (stereo not drawn) | 50.1 µM (active) | –
12 | CC(=O)c1ccc(NC(=O)CSc2nnc(NC(=O)Nc3ccccc3)s2)cc1 | – | -21.1% (inactive)
13 | CC(C)N1CCC(=NNc2ccc([N+](=O)[O-])cc2S(=O)(=O)N2CCOCC2)CC1 | 15.8 µM (active) | –
14 | O=C(Nc1ccc2c(c1)OCO2)c1cc(-c2cccc(Cl)c2)on1 | – | -27.1% (inactive)
15 | COC(=O)c1ccc(NC(=O)c2cccc3c2C(=O)N(C2CCCCC2)C3)cc1 | – | 3.3% (inactive)
16 | C#CCNc1ccc(C(=O)OCC)cc1 | – | -3.3% [at 102 µM] (inactive)
17 | COc1ccc(NC(=O)CN(C)C(=O)/C=C/c2cn(Cc3ccccc3)nc2-c2cccnc2)cc1 | 7.94 µM (active) | –
18 | COc1cccc(N(CC(=O)NC2CCCC2)C(=O)Cn2nnc(-c3ccc(C)o3)n2)c1 | – | -17.4% [at 102 µM] (inactive)
19 | CCOc1cc(NC(=S)NCc2ccco2)c(OCC)cc1NC(=O)c1ccco1 | – | 3.75% [at 102 µM] (inactive)
20 | O=C(NNC(=S)NCc1ccco1)C(c1ccccc1)c1ccccc1 | – | 0.815% [at 102 µM] (inactive)
21 | CC(C)c1ccc(OCC(=O)N(Cc2ccc(N(C)C)cc2)C2CCS(=O)(=O)C2)cc1 (stereo not drawn) | 12.6 µM (active) | –
22 | Cc1ccc(S(=O)(=O)n2nc(-c3ccc(Cl)cc3)nc2NCc2ccccc2)cc1 | – | 23% (inactive)
23 | Cc1ccc(N2C(=O)C3C4C=CC(CC4)C3C2=O)cc1Br (stereo not drawn) | – | -6.84% [at 0.501 µM] (inactive)
24 | CCN(CCCNC(=O)c1c(C)oc2ncn(CC(C)C)c(=O)c12)Cc1ccccc1 | – | -2.01% (inactive)

Row | Structure (SMILES) | Potency | activity, negative = inhibition
25 | CC(=O)c1ccc(NS(=O)(=O)c2ccc(-c3cc(C)no3)s2)cc1 | – | 3.66% (inactive)
26 | CCOC(=O)c1ccc(NC(=O)C2CC(=O)NC(=Nc3ccc(C)c(C)c3)S2)cc1 (stereo not drawn) | – | -67.7% (inactive)
27 | COc1cccc2sc(N(CCCN(C)C)C(=O)CCS(=O)(=O)c3ccccc3)nc12 | 8.91 µM (active) | –
28 | CC(=O)Nc1ccc(C(=O)CSc2nc3ccc(C)cc3[nH]2)cc1 | 7.08 µM (active) | –
29 | O=C(CSc1nnc(COc2ccc(Cl)cc2)n1Cc1ccco1)N1CCNC1=O | – | -16.3% [at 0.501 µM] (inactive)
30 | CSc1ccc(CCNC(=O)c2ccc3c(c2)nc2n3CCOC2)cc1 | – | -0.567% (inactive)
31 | O=c1cc2nc(-c3ccccc3)nc(SCCOc3ccc(Cl)cc3)n2[nH]1 | – | -23.9% (inactive)
32 | CN(C)c1ccnc2sc3c(=O)n(Cc4ccccc4)cnc3c12 | – | 26.4% [at 0.501 µM] (inactive)
33 | CCc1ccc(NC(=O)NC(C)c2ccc3c(c2)OCO3)cc1 (stereo not drawn) | – | 11.5% [at 102 µM] (inactive)
34 | Cc1ccccc1-c1cc(C(=O)NCc2cccs2)n(CC2CC(c3cccnc3)=NO2)n1 (stereo not drawn) | – | -0.783% [at 0.501 µM] (inactive)
35 | COc1ccc(C)cc1NC(=O)CCCN1C(=O)NC(C)(C)C1=O | – | 20.4% [at 2.33 µM] (inactive)
36 | COc1cc(NS(=O)(=O)c2ccc3c(c2)OCC(C(=O)N2CCCC2)O3)cc(OC)c1 (stereo not drawn) | – | 9.66% (inactive)
37 | Cc1c(NC(=S)Nc2ccccc2)c(=O)n(-c2ccccc2)n1C | – | 0.236% (inactive)
38 | Cc1cccc(C(C)C)c1NC(=O)COC(=O)C1CC(=O)N(Cc2ccccc2)C1 (stereo not drawn) | – | 7.15% [at 0.501 µM] (inactive)
39 | Cc1ccc(Cc2nnc(SCC(=O)Nc3ccccc3C)[nH]c2=O)cc1 | – | 1.18% [at 102 µM] (inactive)
40 | Cc1nn(C(=O)c2ccoc2C)c(N)c1-c1ccccc1 | 31.6 µM (active) | –
41 | COc1ccc(C2CC(=O)Nc3c2c(=O)nc2c(C)cccn32)cc1OC (stereo not drawn) | – | -13.1% (inactive)
42 | COc1ccc(C(=O)Nc2cc(C)ccc2NC(=O)COc2ccccc2)cc1 | – | 22.1% (inactive)
43 | COc1cccc(C(=O)Nc2ccc(N3CCCC3)cc2)c1 | 4.47 µM (active) | –
44 | COc1cc(OC)c(C(=O)NC2CCCCCC2)cc1OC | – | 13.1% [at 12.7 µM] (inactive)
45 | O=[N+]([O-])c1ccc(N/N=C2/CCCCC2c2ccccn2)c([N+](=O)[O-])c1 (stereo not drawn) | 10 µM (active) | –
46 | O=C(CN1CCOCC1)Nc1cc(Cl)ccc1Cl | – | 53.9% (inactive)
47 | COc1cc([N+](=O)[O-])ccc1NC(=S)N1CCN(c2ccccn2)CC1 | 44.7 µM (active) | –
48 | CC(C)C[C@H](NC(=O)C1CC(=O)N(c2ccc3c(c2)OCCO3)C1)C(=O)NC1CCCC1 (stereo partly drawn) | – | 19% [at 102 µM] (inactive)
